PriA SSB inh = inhibitors of Klebsiella pneumoniae PriA binding to SSB C-terminal tail, primary screen, biochemical, AlphaScreen. 430,000 tested, 0.6% active. AlphaScreen SSBct-PriA binding, biotinylated peptide. inhibition, % at 33 µM. PriA–SSB C-terminal tail interaction (Klebsiella pneumoniae); in the data active means inhibition mostly above about 37%, no sharp cut-off; inactive means mostly below about 20%;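 further: plate controls were negative control peptide for no effect and reference peptide for full effect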
PrP 5UTR inh = inhibition of PrP 5' UTR reporter expression | cell-based PrP 5' UTR mRNA reporter, plate reader | inhibition, % (test concentration not listed) | 340,000 tested, 0.35% active | AID 488862, 2010; in the data active means inhibition above about 52%; further: 0 = median of the neutral control wells
RecA splice inh = Mtb RecA intein splicing inhibitors, primary screen, biochemical, fluorescence, HTS; Protein RecA (Mycobacterium tuberculosis (strain ATCC 25618 / H37Rv)), P9WHJ3; cell-free RecA intein splicing; inhibition, % (test concentration not listed); 290,000 tested, 0.75% active; AID 2221, 2009; in the data active means inhibition above about 30%;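 further: 0% = vehicle wells and 100% = reference inhibitor control wells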
BJeLR lethal = MLPCN primary cell-based screen for lethality selective to Ras in HRASV12 cells | BJeLR (HRASV12) viability, CellTiter-Glo ATP luminescence, 48 h | inhibition, % (concentration not given with the values) | 300,000 tested, 0.17% active | AID 1554, 2009; in the data active means inhibition above about 50%
PfHsp40 rescue = rescue of yeast from PfHsp40 toxicity, primary screen, S. cerevisiae, ATP luminescence | 340,000 tested, 0.68% active | S. cerevisiae expressing PfHsp40, growth rescue | AID 504582, 2011 | growth rescue, % at 12.5 µM; in the data active means growth rescue above about 28%, passing the limit was not always enough;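 further: yeast W303a lacking pdr1 and pdr3 grown in galactose medium; growth measured after three days at 30 °C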
PrPC surface inh = inhibitors of human cell surface prion protein PrPC, primary screen, cell-based, TR-FRET. TR-FRET read-out. inhibition, % at 13.8 µM. 370,000 tested, 0.43% active; in the data active means inhibition above about 24%; further: 0% = median of the test wells and 100% = reference compound wells
The depositor's hits bear a star. Compounds with a hit are over-represented: about 1.9% of the library has one in this group of screens.

What do the screens show for `Nc1c(C(=O)O)ccc2c1C(=O)c1ccccc1C2=O`?
PriA SSB inh: 22; PrP 5UTR inh: -8; RecA splice inh: 11; BJeLR lethal: -7; PfHsp40 rescue: 0; PrPC surface inh: -50

What do the screens show for `Cc1ccc2c(c1)[C@H]1[C@H](CO2)[C@H](c2ccccc2)[C@]2(C)C(=O)Nc3ccc(F)cc3C(=O)N12`?
PriA SSB inh: 0; PrP 5UTR inh: -15; PfHsp40 rescue: 0; PrPC surface inh: 5

What do the screens show for `CCN(c1cccc(C)c1)S(=O)(=O)c1ccc2c(c1)CCN2C(C)=O`?
PriA SSB inh: 0; PrP 5UTR inh: -15; RecA splice inh: -1; BJeLR lethal: -10; PfHsp40 rescue: 0; PrPC surface inh: -6

What do the screens show for `C=CCNc1nc(-c2ccccn2)nnc1-c1ccccc1`?
PriA SSB inh: -9; PrP 5UTR inh: -53; RecA splice inh: 12; BJeLR lethal: -26; PfHsp40 rescue: 354*; PrPC surface inh: 21

What do the screens show for `CCOc1ccc(CC(=O)Nc2nc(-c3ccccn3)cs2)cc1`?
PriA SSB inh: 58*

What do the screens show for `Cn1nc(C(F)(F)F)c(C=NOC(=O)c2ccccc2Cl)c1SCc1ccccc1Cl`?
PriA SSB inh: -8

Results for Cc1ccc(S(=O)(=O)NCCCCCC(=O)NC(C)(C)CO)cc1 ?
PriA SSB inh: -10; PrP 5UTR inh: -20; RecA splice inh: -1; BJeLR lethal: -3; PfHsp40 rescue: 51*; PrPC surface inh: 4

How did Cc1ccc(CCNc2ncnc(Cl)c2N)cc1 do in these assays?
PriA SSB inh: 2; PrP 5UTR inh: -51; PfHsp40 rescue: 733*; PrPC surface inh: 7

How did CCn1c(O)c(C=Nc2ccc(N3CCOCC3)cc2)c(=O)n(CC)c1=S do in these assays?
PriA SSB inh: -12; PrP 5UTR inh: 2; RecA splice inh: -6; BJeLR lethal: -8; PfHsp40 rescue: 5; PrPC surface inh: -6

How did COc1ccccc1/C=C1\SC(=S)N(CCC(=O)NNC(=O)c2ccccc2O)C1=O do in these assays?
PriA SSB inh: 7; PrP 5UTR inh: -19; RecA splice inh: 2; BJeLR lethal: -1; PfHsp40 rescue: 105*

How did c1ccc(-c2cnnc(-c3ccccn3)n2)cc1 do in these assays?
PriA SSB inh: -17; PrP 5UTR inh: -30; RecA splice inh: 0; BJeLR lethal: 4; PfHsp40 rescue: 10; PrPC surface inh: -15

Results for O=C(c1ccc2ncsc2c1)N1CC(c2nc(-c3cnccn3)no2)C1 ?
PriA SSB inh: -15

What do the screens show for `Clc1ccccc1CN(Cc1ccco1)Cc1nnnn1C1CCCC1`?
PriA SSB inh: -19; PrP 5UTR inh: -24; RecA splice inh: 25; BJeLR lethal: -1; PfHsp40 rescue: 331*; PrPC surface inh: 5

How did O=C(c1ccccc1)c1c(Nc2ccc(F)cc2)[nH]c(=O)c2ccccc12 do in these assays?
PriA SSB inh: 1

Results for Nn1c(SCc2ccccc2)nnc1-c1ccccn1 ?
PriA SSB inh: 45*; PrP 5UTR inh: -45; RecA splice inh: 2; BJeLR lethal: 3; PfHsp40 rescue: 1; PrPC surface inh: -4

Results for Cc1cc(C)c2c(N=NN3CCCCC3)[nH]nc2n1 ?
PriA SSB inh: -11; PrP 5UTR inh: -8; RecA splice inh: -2; BJeLR lethal: 2; PfHsp40 rescue: 86*; PrPC surface inh: 4

What do the screens show for `CCOC(=O)c1ccccc1NC=CC(=O)c1cccs1`?
PriA SSB inh: -36

Results for O=C(Nc1nc2c(s1)CCc1ccccc1-2)c1ccc(Br)s1 ?
PriA SSB inh: -12

What do the screens show for `CC1CC(C)CN(S(=O)(=O)c2ccc(C(=O)Nc3nnc(-c4cccs4)o3)cc2)C1` (stereo not drawn)?
PriA SSB inh: 4; PrP 5UTR inh: -1; RecA splice inh: 8; BJeLR lethal: 23; PfHsp40 rescue: -1; PrPC surface inh: -4

How did COC(=O)CC1=NN(c2ccccc2)C(=O)/C1=C\c1ccc(OC)cc1 do in these assays?
PriA SSB inh: 0; PrP 5UTR inh: -14; RecA splice inh: 23; BJeLR lethal: 18; PfHsp40 rescue: inconclusive; PrPC surface inh: 1

How did Cc1ccc(N=Nc2c(C)nn(-c3ccccc3)c2N)cc1[N+](=O)[O-] do in these assays?
PriA SSB inh: 68*

Results for Fc1cccc(C2NN=C(c3ccccc3)S2)c1 (stereo not drawn) ?
PriA SSB inh: -10; PrP 5UTR inh: -92; RecA splice inh: 0; BJeLR lethal: 6; PfHsp40 rescue: 0; PrPC surface inh: -1

What do the screens show for `Cc1ccc(-c2cn(C[C@H]3CC[C@@H]([C@@H]4CC[C@H](Cn5cc(-c6ccc(C)cc6)nn5)O4)O3)nn2)cc1`?
PriA SSB inh: -25; PrP 5UTR inh: -13; RecA splice inh: -3; BJeLR lethal: -9; PfHsp40 rescue: -1; PrPC surface inh: -3

Results for COc1ccccc1N1CCN(CCNC(=O)c2ccccc2C(F)(F)F)CC1 ?
PriA SSB inh: -12

What do the screens show for `O=C(NCCN1CCN(c2ccc(F)cc2)CC1)c1ccc(F)cc1F`?
PriA SSB inh: -15

How did O=C(CN1CCOCC1)Nc1ncc(Cc2ccccc2Cl)s1 do in these assays?
PriA SSB inh: 1; PrP 5UTR inh: -30; RecA splice inh: 2; BJeLR lethal: -8; PfHsp40 rescue: -1; PrPC surface inh: 4

How did CCOc1ccccc1C(=O)NCCn1ccnc1-c1ncccn1 do in these assays?
PriA SSB inh: 55*

Results for Nc1nc(-c2ccccc2)c(-c2ccc([N+](=O)[O-])cc2)s1 ?
PriA SSB inh: -8; PrP 5UTR inh: -9; RecA splice inh: 0; BJeLR lethal: -7; PfHsp40 rescue: 233*; PrPC surface inh: 5

Results for Cc1cc(C)c(N=Cc2c(O)c3ccccc3oc2=O)c(C)c1 ?
PriA SSB inh: -5; PrP 5UTR inh: -37; RecA splice inh: -4; BJeLR lethal: -10; PfHsp40 rescue: 66*; PrPC surface inh: 1

Results for CC(C)(C)OC(=O)N1Cc2nn(-c3ccccc3)c(N)c2C1 ?
PriA SSB inh: -13

What do the screens show for `Cc1cc(C)cc(OCC(=O)NNC(=S)NC(=O)C2CC2)c1`?
PriA SSB inh: 11; PrP 5UTR inh: -34; RecA splice inh: 22; BJeLR lethal: -13; PfHsp40 rescue: 112*; PrPC surface inh: -1

What do the screens show for `Cc1cc(NC(=O)C(=O)NCCc2ccc(N(C)C)cc2)no1`?
PriA SSB inh: 3

How did COc1ccc(C=C2SC(=S)N(CCCC(=O)Nc3ccc(C(=O)O)c(O)c3)C2=O)cc1OC do in these assays?
PrPC surface inh: -44

What do the screens show for `CCn1c(=O)c(C(=O)NCc2ccc(OC)c(OC)c2)c(O)c2ccccc21`?
PriA SSB inh: -11; PrP 5UTR inh: -7; RecA splice inh: 4; BJeLR lethal: 4; PfHsp40 rescue: 0; PrPC surface inh: -4

What do the screens show for `Cc1cc2nc(Sc3c([N+](=O)[O-])nc(C)n3Cc3ccccc3)[nH]c2cc1C`?
PriA SSB inh: 11; PrP 5UTR inh: -12; RecA splice inh: 46*; BJeLR lethal: -1; PfHsp40 rescue: 0; PrPC surface inh: 15

What do the screens show for `Cn1c2ccccc2c(=O)n2c(=O)c3ccccc3cc12`?
RecA splice inh: 93*; BJeLR lethal: -1

How did Nc1nc(-c2ccccc2)c(-c2ccccc2)s1 do in these assays?
PriA SSB inh: 14; PrP 5UTR inh: -20; RecA splice inh: 9; BJeLR lethal: -1; PfHsp40 rescue: -1; PrPC surface inh: -5

Bioassay records from PubChem BioAssay.
